# Laboratory results as given in PubChem BioAssay (EPA / NIEHS).
# The source made the active and inactive calls. How the source made its calls: active means hit-call score of the fitted dose curve at least 0.9, where 1 is the maximum; inconclusive means response in the unintended direction; inactive means score below 0.9.
# Biological target: Peroxisome proliferator-activated receptor gamma (Homo sapiens) (UniProt P37231)
# Experiment: OT_PPARg_PPARgSRC1_1440: Odyssey Thera (OT) 24-hour Protein-Complementation Assay for Peroxisome Proliferator-activated Receptor Gamma/ SRC-1 Co-activator (AID 2283388);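 further: nuclear to cytoplasmic ratio of reconstituted Venus YFP fluorescence in fixed imaged cells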
# Protocol: OT_PPARg_PPARgSRC1_1440 is a cell-based assay that uses HEK293T, a human kidney cell line, with measurements taken at 24 hours after chemical dosing in a 384-well plate.OT_PPARg_PPARgSRC1_1440 is one of one assay component(s) measured or calculated from the OT_PPARg_PPARgSRC1_1440 assay. It is designed to make measurements of protein fragment complementation, a form of binding reporter, as detected with fluorescence intensity signals by Protein-fragment Complementation technology.Data from the assay component OT_PPARg_PPARgSRC1_1440 was analyzed into 1 assay endpoint. This assay endpoint, OT_PPARg_PPARgSRC1_1440, was analyzed in the positive analysis fitting direction relative to DMSO as the negative control and baseline of activity. Using a type of binding reporter, measures of receptor for gain-of-signal activity can be used to understand the binding at the pathway-level as they relate to the gene PPARG. Furthermore, this assay endpoint can be referred to as a primary readout, because the performed assay has only produced 1 assay endpoint. To generalize the intended target to other relatable targets, this assay endpoint is annotated to the nuclear receptor intended target family, where the subfamily is non-steroidal.
# The OT PPARg/SRC-1 assay assessed receptor-chemical interactions using a rapidly maturing, intensely fluorescent mutant of YFP known as Venus, rationally dissected into two separate fragments. The fragments were obtained as follows: first, fragments coding for YFP1 and YFP2 (corresponding to amino acid residues 1-158 and 159-239 of the full length YFP, respectively) were generated by oligonucleotide synthesis (Blue Heron Biotechnology), and then PCR mutagenesis was used to generate the mutant fragments IFP1 and IFP2. Fusion constructs were transfected into HEK293T cells with a (Gly4Ser)2 linker between the PPARg/SRC-1 and YFP fragment genes to facilitate complementation when interacting proteins bring fragments into close proximity. The construct is transiently transfected in HEK293T cells 48 hours prior to treatment with test compounds. Cells are seeded into optical quality 384-well poly-D-lysine coated plates in MEM alpha medium (Invitrogen) supplemented with 10 percent FBS (Gemini Bio-Products) 1 percent penicillin and 1 percent streptomycin, and grown in 37C incubator equilibrated to 5 percent CO2. Cells are allowed to adhere for 24 hours prior to treatment with compounds of interest or controls for 24 hours. Cells are fixed in 4 percent formaldehyde and stained with Draq5 (BioStatus) to identify cells and subcellular compartment boundaries prior to signal detection. 8 Images per well were acquired on an Evotec Opera at 2 wavelengths (488 and 635nm), and the ratio of fluorescence in the nucleus relative to fluorescence in the cytoplasm (N/C Ratio) in the 488nm channel was calculated for a minimum of 350 cells per image.
# Chain of Peroxisome proliferator-activated receptor gamma (Homo sapiens) (P37231 whole entry, looked up): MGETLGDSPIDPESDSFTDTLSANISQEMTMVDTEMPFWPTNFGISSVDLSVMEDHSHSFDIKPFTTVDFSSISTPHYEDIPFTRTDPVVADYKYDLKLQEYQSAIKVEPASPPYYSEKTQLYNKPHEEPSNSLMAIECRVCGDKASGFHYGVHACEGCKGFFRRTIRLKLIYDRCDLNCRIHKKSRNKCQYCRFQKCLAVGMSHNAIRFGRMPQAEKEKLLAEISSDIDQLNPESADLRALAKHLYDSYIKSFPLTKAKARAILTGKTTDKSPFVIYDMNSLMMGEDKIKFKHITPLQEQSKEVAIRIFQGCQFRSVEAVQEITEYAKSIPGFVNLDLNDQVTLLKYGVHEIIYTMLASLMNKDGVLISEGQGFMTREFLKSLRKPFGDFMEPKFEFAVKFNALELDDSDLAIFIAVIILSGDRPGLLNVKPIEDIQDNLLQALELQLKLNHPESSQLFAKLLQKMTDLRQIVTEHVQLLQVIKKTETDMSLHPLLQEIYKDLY
Compound,outcome,AC50
CCCCC/C=C\CCC=O,inactive,–
COC(=O)c1c(C)cc(O)c(C)c1O,inactive,–
NC(CO)(CO)CO,inactive,–
O=C(c1ccccc1)C1CCC1,inactive,–
CCCCOCCOC(=O)COc1nc(Cl)c(Cl)cc1Cl,inactive,–
CC1=NN(c2cc(S(=O)(=O)O)ccc2Cl)C(=O)C1N=Nc1ccccc1 (stereo not given),inactive,–
CN(C)c1ccc(C(=N)c2ccc(N(C)C)cc2)cc1,–,28.7 µM (active)
C1=Cc2ccccc2C1,inactive,–
Cc1cc(C)c(C(=O)O)c(C)c1,inactive,–
O=C1CCCC1,inactive,–
Oc1ccc(Cl)cc1Cc1cc(Cl)ccc1O,inactive,–
O=C(OCC1CCC2OC2C1)C1CCC2OC2C1 (stereo not given),inactive,–
CCCCCCC1(C)CCC(=O)O1 (stereo not given),inactive,–
CCCc1ccc(OC)cc1,inactive,–
CC(C)(C)c1ccc(-c2ccc(C(C)(C)C)cc2)cc1,inactive,–
Cc1ccc(C(C)c2ccc(C)c(C)c2)cc1C,inactive,–
CC=C1CC2C=CC1C2 (stereo not given),inactive,–
CCCCCCCOC(=O)CCC,inactive,–
Cn1c([N+](=O)[O-])cnc1COC(N)=O,inactive,–
c1c[nH]cn1,inactive,–

Compound,outcome,AC50
C1CN(SSN2CCOCC2)CCO1,inactive,–
O=c1cc(-c2ccccc2)oc2ccccc12,inactive,–
O=C(C=Cc1ccccc1)OCc1ccccc1,inactive,–
O=C1C(N(CO)C(=O)NCO)N(CO)C(=O)N1CO (stereo not given),inactive,–
O=S(=O)(O)c1ccccc1C=Cc1ccc(-c2ccc(C=Cc3ccccc3S(=O)(=O)O)cc2)cc1,inactive,–
CCOC(=O)Cc1cccc2ccccc12,inactive,–
CCCCC(CC)CCC(CC(C)C)OS(=O)(=O)O (stereo not given),inactive,–
CC/C=C\C/C=C\C/C=C\CCCCCCCC(=O)O,inactive,–
Cc1ccc(N/N=c2\c(=O)cc/c(=N/Nc3ccc(S(=O)(=O)O)cc3)c2=O)c(C)c1,inactive,–
O=C(C(Cl)Cl)N1CCOC12CCCCC2,inactive,–
CC(=O)OC(C)C,inactive,–
CC(C)(C)c1ccc(OC(=O)c2ccccc2O)cc1,inactive,–
Cc1ccc(C(C)(C)C)cc1,inactive,–
NC(=O)N=NC(N)=O,inactive,–
CCOC(=O)CC,inactive,–
O=S1(=O)OC(c2ccc(O)cc2)(c2ccc(O)cc2)c2ccccc21,inactive,–
OC1CCCC1,inactive,–
CC1=CC[C@H]2C[C@@H]1C2(C)C,inactive,–
CC(C)c1ccc2c(C(C)C)cc(C(C)C)c(S(=O)(=O)O)c2c1,inactive,–
CCCCCCCCCCOS(=O)(=O)O,inactive,–
